{"source": "paper PMC4336329", "about": "(PLoS ONE, 2015)", "note": "Among all 310,000 compounds or so, about 14,000 (4.5%) showed an effect of 50% or more. Effects have a minus sign here. The full list was thinned out, with strong results kept by preference.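 Further: peak tail current of the secondary pulse compared with the same well before compound.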", "data": [{"molecular_target": "human ether-à-go-go-related gene (hERG) potassium channel (human, UniProt Q12809)", "sequence (Q12809 whole entry, looked up)": "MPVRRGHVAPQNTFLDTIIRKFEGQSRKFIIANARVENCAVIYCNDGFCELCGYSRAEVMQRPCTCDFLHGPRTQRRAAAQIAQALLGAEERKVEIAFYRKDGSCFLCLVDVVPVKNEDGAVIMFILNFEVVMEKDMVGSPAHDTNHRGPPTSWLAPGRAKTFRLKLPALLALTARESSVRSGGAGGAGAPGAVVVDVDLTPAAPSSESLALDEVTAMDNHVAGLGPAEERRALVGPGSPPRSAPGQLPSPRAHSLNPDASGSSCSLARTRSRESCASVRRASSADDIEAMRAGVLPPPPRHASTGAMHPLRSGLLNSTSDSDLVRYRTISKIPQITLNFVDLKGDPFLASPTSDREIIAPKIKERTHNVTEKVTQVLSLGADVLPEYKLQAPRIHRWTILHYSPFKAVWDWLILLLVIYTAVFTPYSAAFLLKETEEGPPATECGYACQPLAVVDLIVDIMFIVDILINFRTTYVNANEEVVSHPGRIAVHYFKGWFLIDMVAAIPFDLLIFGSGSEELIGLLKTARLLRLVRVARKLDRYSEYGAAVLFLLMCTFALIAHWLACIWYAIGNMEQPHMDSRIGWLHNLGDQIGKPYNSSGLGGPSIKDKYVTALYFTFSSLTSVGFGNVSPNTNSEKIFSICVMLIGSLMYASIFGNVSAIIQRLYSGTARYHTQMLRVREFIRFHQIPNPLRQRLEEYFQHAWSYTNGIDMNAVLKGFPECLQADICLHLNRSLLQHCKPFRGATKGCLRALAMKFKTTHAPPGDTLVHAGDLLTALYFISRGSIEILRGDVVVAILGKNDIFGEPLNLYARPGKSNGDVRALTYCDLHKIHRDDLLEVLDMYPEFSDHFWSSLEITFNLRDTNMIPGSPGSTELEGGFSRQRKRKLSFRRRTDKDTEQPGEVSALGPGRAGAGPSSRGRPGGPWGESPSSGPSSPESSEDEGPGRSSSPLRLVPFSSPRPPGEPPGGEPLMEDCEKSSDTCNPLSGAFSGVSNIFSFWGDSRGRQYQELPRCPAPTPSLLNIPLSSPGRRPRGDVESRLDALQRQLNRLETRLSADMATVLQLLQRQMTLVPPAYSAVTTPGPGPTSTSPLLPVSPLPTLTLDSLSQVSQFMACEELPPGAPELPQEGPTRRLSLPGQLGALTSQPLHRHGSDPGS", "test": "primary screen, population patch clamp on CHO cells stably expressing hERG; higher = less effect of the substance", "units": {"hERG current change (%, negative = inhibition) at 10uM": "%"}, "values": [{"smiles": "Cc1ccc(F)cc1NC(=O)CSCc1c(C)noc1C", "hERG current change (%, negative = inhibition) at 10uM": -3.15}, {"smiles": "CCOC(=O)c1ccc(S(=O)(=O)N2CCN(c3ccccn3)CC2)cc1", "hERG current change (%, negative = inhibition) at 10uM": 8.95}, {"smiles": "Cc1ccc(-c2csc(NC(=O)c3cc([N+](=O)[O-])ccc3N3CCOCC3)n2)cc1", "hERG current change (%, negative = inhibition) at 10uM": 15.4}, {"smiles": "CSCCC(=O)N(C)CC1CCN(CCc2cccc(C(F)(F)F)c2)CC1", "hERG current change (%, negative = inhibition) at 10uM": -64.3}, {"smiles": "O=[N+]([O-])c1ccccc1S(=O)(=O)N(CC(O)CN1CCCCC1)c1ccccc1", "note": "(stereo not drawn)", "hERG current change (%, negative = inhibition) at 10uM": -29.9}, {"smiles": "O=C(COC(=O)c1cc([N+](=O)[O-])ccc1Cl)NC1CCCC1", "hERG current change (%, negative = inhibition) at 10uM": -26.8}, {"smiles": "CSCC[C@H](NC(=O)C(C)Oc1ccc(Cl)cc1)c1nc2ccccc2[nH]1", "note": "(stereo partly drawn)", "hERG current change (%, negative = inhibition) at 10uM": -7.16}, {"smiles": "CCCN1CCC(NC(=O)C2CCCCC2C(=O)O)CC1", "note": "(stereo not drawn)", "hERG current change (%, negative = inhibition) at 10uM": -1.65}, {"smiles": "O=S(=O)(Nc1ccccc1N1CCOCC1)c1ccc(F)c(Cl)c1", "hERG current change (%, negative = inhibition) at 10uM": -18.6}, {"smiles": "O=C(Nc1cccc(Cl)c1)OCc1cn(-c2ccccc2)nn1", "hERG current change (%, negative = inhibition) at 10uM": -52.6}, {"smiles": "O=C(OCC#CCSc1nnc(-c2ccncc2)o1)c1cccs1", "hERG current change (%, negative = inhibition) at 10uM": -53.2}, {"smiles": "C#CCOCCOCCOCCNc1nc(N2CCN(C(=O)Cn3cc(CCC[NH+]=C(N)N)nn3)CC2)nc(N2CCN(C(=O)[C@H](CCCC[NH3+])n3cc(CCCC)nn3)CC2)n1.[Cl-]", "hERG current change (%, negative = inhibition) at 10uM": 7.39}, {"smiles": "Cc1noc(C)c1S(=O)(=O)N1CCCC(C(=O)NCc2ccccn2)C1", "note": "(stereo not drawn)", "hERG current change (%, negative = inhibition) at 10uM": 3.78}, {"smiles": "Cn1c(SCc2ccc([N+](=O)[O-])cc2)nnc1-c1ccncc1", "hERG current change (%, negative = inhibition) at 10uM": -52}, {"smiles": "O=c1c2ccccc2nnn1Cc1ccccc1", "hERG current change (%, negative = inhibition) at 10uM": 35.3}, {"smiles": "CC(C)OCC(O)CN1CCNCC1.Cl", "note": "(stereo not drawn)", "hERG current change (%, negative = inhibition) at 10uM": 11.6}, {"smiles": "O=C(CNCC1CCCCC1)Nc1ccc(N2CCCCC2)cc1.O=C(O)C(=O)O", "hERG current change (%, negative = inhibition) at 10uM": -17.3}, {"smiles": "Cc1cccc2c1Sc1ccccc1CC2=O", "hERG current change (%, negative = inhibition) at 10uM": 0.0655}, {"smiles": "c1ccc(N2CCN(c3ncnc4scc(-c5cccs5)c34)CC2)cc1", "hERG current change (%, negative = inhibition) at 10uM": 9.87}, {"smiles": "O=c1[nH]c2cc3c(cc2cc1CN(CCCO)C(=S)NCc1ccco1)OCO3", "hERG current change (%, negative = inhibition) at 10uM": 12}, {"smiles": "CN1CCN(Cc2nc3ccccc3n2C)CC1", "hERG current change (%, negative = inhibition) at 10uM": -0.083}, {"smiles": "Cc1ccc(S(=O)(=O)N2CCN(C(=O)Cc3ccccc3)CC2)cc1C", "hERG current change (%, negative = inhibition) at 10uM": -2.97}, {"smiles": "CCn1c(=O)c([N+](=O)[O-])c(NC2CCS(=O)(=O)C2)c2ccccc21", "note": "(stereo not drawn)", "hERG current change (%, negative = inhibition) at 10uM": 5.85}, {"smiles": "CCOc1cc(CN2CCN(C(=O)Cc3ccccc3)CC2)ccc1OC.O=C(O)C(=O)O", "hERG current change (%, negative = inhibition) at 10uM": -37.6}, {"smiles": "CCOC(=O)C1=C(N)Oc2ccc3ccccc3c2C1c1cccnc1", "note": "(stereo not drawn)", "hERG current change (%, negative = inhibition) at 10uM": 0.98}, {"smiles": "COc1cc2c(C)nc(C)c(C#N)c2cc1OC.Cl", "hERG current change (%, negative = inhibition) at 10uM": -5.92}, {"smiles": "CCCCCc1c(O)nc(SCCN(CC)CC)[nH]c1=O.Cl", "hERG current change (%, negative = inhibition) at 10uM": 9.87}, {"smiles": "O=C(Nc1ccc(Cl)cc1)c1ccc(CN2CCc3ccccc3C2)cc1", "hERG current change (%, negative = inhibition) at 10uM": 13.7}, {"smiles": "Cn1c2c(c(=O)n(C)c1=O)C(CC(=O)Nc1ccccc1)C(=O)N2", "note": "(stereo not drawn)", "hERG current change (%, negative = inhibition) at 10uM": 2.49}, {"smiles": "COc1cccc(-c2ccc3ncnc(NCc4cccc(C)c4)c3c2)c1", "hERG current change (%, negative = inhibition) at 10uM": -0.57}, {"smiles": "O=C(NC1CCN(Cc2ccccc2)CC1)c1cn(-c2ccccc2)nc1-c1cccnc1", "hERG current change (%, negative = inhibition) at 10uM": -68}, {"smiles": "Nc1c2c(nc3sc4c(c13)CCCC4)CCCC2", "hERG current change (%, negative = inhibition) at 10uM": -70.4}, {"smiles": "CCOC(=O)CNC(=S)N(CCCN1CCCCC1)Cc1cccs1", "hERG current change (%, negative = inhibition) at 10uM": -62.6}, {"smiles": "O=C(NCCc1ccccc1)c1ccccc1F", "hERG current change (%, negative = inhibition) at 10uM": 24.5}, {"smiles": "CCc1ccc(C(=O)COC(=O)CNC(=O)c2ccc(Br)o2)cc1", "hERG current change (%, negative = inhibition) at 10uM": -64}, {"smiles": "O=C(NCc1cccnc1)c1cn(-c2ccccc2)nc1-c1cccs1", "hERG current change (%, negative = inhibition) at 10uM": -32}, {"smiles": "COc1ccc(Br)cc1C(=O)Nc1cc(C)cc(C)c1", "hERG current change (%, negative = inhibition) at 10uM": 5.21}, {"smiles": "N=c1c(S(=O)(=O)c2ccc(Br)cc2)cc2c(=O)n3ccccc3nc2n1Cc1ccco1", "hERG current change (%, negative = inhibition) at 10uM": 7.31}, {"smiles": "CCCn1c(SCC(=O)Nc2nnc(C)s2)nnc1-c1ccoc1C", "hERG current change (%, negative = inhibition) at 10uM": 3.4}, {"smiles": "Cc1nc2c3ccccc3n(CCN3CCCCC3)c2s1.Cl", "hERG current change (%, negative = inhibition) at 10uM": -28.9}, {"smiles": "CCOC(=O)C1(Cc2ccc(OC)cc2)CCN(S(C)(=O)=O)CC1", "hERG current change (%, negative = inhibition) at 10uM": 25.6}, {"smiles": "Br.O=C(CN1C2=NCCN2c2ccccc21)c1ccc(Br)s1", "hERG current change (%, negative = inhibition) at 10uM": -64.5}, {"smiles": "O=C1CCCN1CCCNc1ncnc2c1[nH]c1ccc(Cl)cc12", "hERG current change (%, negative = inhibition) at 10uM": -29.4}, {"smiles": "CCCn1c(N2CCN(C(=O)/C=C/C(=O)O)CC2)nc2ccccc21", "hERG current change (%, negative = inhibition) at 10uM": 9.76}, {"smiles": "CCNC(=O)/C(C#N)=C/c1c(N2CCCCCC2)nc2ccccn2c1=O", "hERG current change (%, negative = inhibition) at 10uM": -9.13}, {"smiles": "O=C(O)C1=C[C@@H](C2CC2)C[C@@H](OCc2ccc(CO)cc2)O1", "hERG current change (%, negative = inhibition) at 10uM": 21.4}, {"smiles": "Oc1cccc2ccc(Nc3ccccn3)nc12", "hERG current change (%, negative = inhibition) at 10uM": -53.6}, {"smiles": "Cc1ccc(S(=O)(=O)N(Cc2cccnc2)Cc2cc3ccccc3[nH]c2=O)cc1", "hERG current change (%, negative = inhibition) at 10uM": -19.5}, {"smiles": "O=C1CC(N(Cc2cccs2)C(=O)Nc2ccccc2)C(=O)N1c1ccc(Cl)cc1", "note": "(stereo not drawn)", "hERG current change (%, negative = inhibition) at 10uM": -22.6}, {"smiles": "Cc1cccc(Nc2nc3c(s2)CCCC3)c1", "hERG current change (%, negative = inhibition) at 10uM": -8.11}, {"smiles": "CC(C)CCNS(=O)(=O)c1cc2c3c(c1)CCN3C(=O)CC2", "hERG current change (%, negative = inhibition) at 10uM": 2.2}, {"smiles": "Cc1cc(Cl)c(S(=O)(=O)N2CCCCCC2)cc1OCC(=O)NC1CCCCC1", "hERG current change (%, negative = inhibition) at 10uM": -18.6}, {"smiles": "O=C(Cc1cccs1)NCCn1ccc2ccccc21", "hERG current change (%, negative = inhibition) at 10uM": -6.95}, {"smiles": "CSC(=Nc1ccccc1)Nc1ccccc1", "hERG current change (%, negative = inhibition) at 10uM": -15.8}, {"smiles": "Cc1cccc(CS(=O)(=O)c2ncc(CO)n2C)c1", "hERG current change (%, negative = inhibition) at 10uM": 16}, {"smiles": "Cc1ncc(CO)c2cc(C(N)=O)c(=Nc3ccccc3)oc12", "hERG current change (%, negative = inhibition) at 10uM": -27.7}, {"smiles": "CCOC(=O)Cn1c(=O)oc2cc(S(=O)(=O)Nc3cc(OCC)ccc3OCC)ccc21", "hERG current change (%, negative = inhibition) at 10uM": -42.3}]}]}
